# According to PubChem BioAssay (EPA / NIEHS):
# Active and inactive are the calls of the source. The calls were made as follows: active = hit-call score of the fitted dose curve at least 0.9, where 1 is the maximum; inactive = score below 0.9.
# Read-out: Cyclin D2 (CCND2), CCND2 (gene 894)
# Test: LTEA_HepaRG_CCND2: Life Technologies and Expression Analysis (LTEA) Assay for Cyclin D2 (CCND2) using HepaRG (AID 2283449)
# Details: mRNA level, 48 h; actives raise or lower the signal
# Outline: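 CCND2 transcript levels, quantified by qRT-PCR and normalised to three housekeeping genes, were fitted bidirectionally against 0.5% DMSO. HepaRG cultures were dosed 48 h in duplicate with an 8-point half-log series up to 100 uM.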
row,Structure (SMILES),outcome
1,O=C=NCCCCCCN=C=O,inactive
2,Cc1cccc2ccccc12,inactive
3,O=C1O[C@H]([C@@H](O)CO)C(O)=C1O,inactive

# Read-out: Cyclin Dependent Kinase Inhibitor 1A (CDKN1A), CDKN1A (gene 1026)
# Test: LTEA_HepaRG_CDKN1A: Life Technologies and Expression Analysis (LTEA) Assay for Cyclin Dependent Kinase Inhibitor 1A (CDKN1A) using HepaRG (AID 2283450)
# Details: mRNA level, 48 h; actives raise or lower the signal
# Outline: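 Differentiated human HepaRG cells, pre-cultured 48 h, were exposed in duplicate for 48 h in serum-free induction medium to eight half-log concentrations up to 100 uM (0.5% DMSO). CDKN1A mRNA was measured by qRT-PCR, normalized to ACTB/GAPDH/POLR2A, bidirectionally fitted versus DMSO.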
Structure (SMILES),outcome,AC50
O=C=NCCCCCCN=C=O,inactive,
CCN(Cc1cccnc1)C(=O)c1cccc(Cl)c1[C@]1(C)C(=O)N(Cc2ccc(OC)cc2OC)c2ccc(Cl)cc21,,11.6 µM (active)
O=C(O)c1ccccc1C(=O)OCc1ccccc1,inactive,
CCOC(=O)O[C@H](C)OC(=O)c1ccc2c(c1)cc(C(=O)NC1CCN(C(C)C)CC1)n2Cc1cc(-c2ccc(Cl)s2)on1,inactive,
CCCCCc1ccc(N)cc1,inactive,
CN(C)C(=O)C1(N2CCCCC2)CCN(CC[C@@]2(c3ccc(Cl)c(Cl)c3)CN(C(=O)c3ccccc3)CCO2)CC1,,84.3 µM (active)
CC1(C)NC(=O)N(c2ccc([N+](=O)[O-])c(C(F)(F)F)c2)C1=O,,80.8 µM (active)
CCN(Cc1cccc(S(=O)(=O)O)c1)c1ccc(C(=C2C=CC(=[N+](CC)Cc3cccc(S(=O)(=O)O)c3)C=C2)c2ccccc2S(=O)(=O)[O-])cc1,inactive,
Cc1ncc(CO)c(CO)c1O,inactive,
CCCCCCCCCC(=O)O,inactive,
OCCO,inactive,
NCc1cccc(C2CCN(C(=O)c3ccc(C#Cc4ccccc4F)o3)CC2)c1,inactive,
Cc1cccc2ccccc12,inactive,
CC(O)CC(C)(C)O (centres undefined),inactive,
Cc1cc(F)ccc1-c1cc(N2CC[C@@H](O)[C@H]2CO)ncc1N(C)C(=O)C(C)(C)c1cc(C(F)(F)F)cc(C(F)(F)F)c1,,12.3 µM (active)
CCCCCCCCCCCO,inactive,
c1ccc2ccccc2c1,inactive,
CCO[Si](CCCNC(N)=O)(OCC)OCC,inactive,
Cc1ccc(C(C)C)cc1,inactive,

Structure (SMILES),outcome,AC50
c1ccc(C[n+]2cccc3ccccc32)cc1,,50 µM (active)
O=C1O[C@H]([C@@H](O)CO)C(O)=C1O,inactive,
CCCOC(=O)c1cc(O)c(O)c(O)c1,inactive,
CCCC(=O)OCCC(C)C,inactive,
Oc1ccccc1,inactive,
Cc1cn([C@H]2C[C@H](N=[N+]=[N-])[C@@H](CO)O2)c(=O)[nH]c1=O,inactive,
CC/C(=C(/CC)c1ccc(O)cc1)c1ccc(O)cc1,inactive,
O=c1ccc2ccccc2o1,inactive,
COc1ccc2cc(S(=O)(=O)N[C@H](CC(=O)N[C@H](Cc3ccc(CN4[C@H](C)CCC[C@@H]4C)cc3)C(=O)N(C)C(C)C)c3ccc4c(c3)OCO4)ccc2c1,inactive,
O=CCCCC=O,inactive,
CN(C)c1ccc(C(=C2C=CC(=[N+](C)C)C=C2)c2ccc(N(C)C)cc2)cc1,inactive,
O=c1[nH]sc2ccccc12,inactive,
COc1cc(C(=O)NC2CCN(C)CC2)ccc1Nc1ncc2c(n1)N(C1CCCC1)CC(F)(F)C(=O)N2C,inactive,
Cc1occc1C(=O)Nc1ccc(C(=O)N2CCC(F)(F)/C(=C\C(=O)N3CCC(N4CCCCC4)CC3)c3ccccc32)cc1,inactive,
CC(C)(C)c1csc(-c2cc3cc(OCc4ccccc4CC(=O)O)ccc3o2)n1,inactive,
CC1=CC(=O)/C(=C(/C)O)C(=O)O1,inactive,
CC[C@@H]1C[C@H](N(Cc2cc(C(F)(F)F)cc(C(F)(F)F)c2)C(C)=O)c2cc(C(F)(F)F)ccc2N1C(=O)OC(C)C,inactive,
CN(C[C@@H](CC[N+]12CCC(C3CCCCC3)(CC1)CC2)c1ccc(Cl)c(Cl)c1)C(=O)c1cc(C(F)(F)F)cc(C(F)(F)F)c1,inactive,
O=C(O)c1ccccc1-n1cc(C(=O)O)c(=O)c2cc(Nc3c(F)cc(F)cc3Cl)c(Cl)cc21,inactive,

# Read-out: Cyclin D1 (CCND1), CCND1 (gene 595)
# Test: LTEA_HepaRG_CCND1: Life Technologies and Expression Analysis (LTEA) Assay for Cyclin D1 (CCND1) using HepaRG (AID 2283451);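 as to AC50: TaqMan qRT-PCR transcript level normalised to ACTB GAPDH and POLR2A housekeeping genes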
# Details: mRNA level, 48 h; actives raise or lower the signal
# Outline: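 Differentiated human HepaRG cells in serum-free induction medium were exposed 48 h to eight half-log concentrations up to 100 uM in 0.5% DMSO; mRNA quantified by TaqMan qRT-PCR, normalized to ACTB, GAPDH, POLR2A, fitted bidirectionally versus DMSO.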
Structure (SMILES),outcome,AC50
O=C=NCCCCCCN=C=O,inactive,
CCN(Cc1cccnc1)C(=O)c1cccc(Cl)c1[C@]1(C)C(=O)N(Cc2ccc(OC)cc2OC)c2ccc(Cl)cc21,inactive,
O=C(O)c1ccccc1C(=O)OCc1ccccc1,inactive,
CCOC(=O)O[C@H](C)OC(=O)c1ccc2c(c1)cc(C(=O)NC1CCN(C(C)C)CC1)n2Cc1cc(-c2ccc(Cl)s2)on1,inactive,
CCCCCc1ccc(N)cc1,inactive,
CN(C)C(=O)C1(N2CCCCC2)CCN(CC[C@@]2(c3ccc(Cl)c(Cl)c3)CN(C(=O)c3ccccc3)CCO2)CC1,,47.2 µM (active)
CC1(C)NC(=O)N(c2ccc([N+](=O)[O-])c(C(F)(F)F)c2)C1=O,inactive,
CCN(Cc1cccc(S(=O)(=O)O)c1)c1ccc(C(=C2C=CC(=[N+](CC)Cc3cccc(S(=O)(=O)O)c3)C=C2)c2ccccc2S(=O)(=O)[O-])cc1,inactive,
Cc1ncc(CO)c(CO)c1O,inactive,
CCCCCCCCCC(=O)O,inactive,
OCCO,inactive,
NCc1cccc(C2CCN(C(=O)c3ccc(C#Cc4ccccc4F)o3)CC2)c1,inactive,
Cc1cccc2ccccc12,inactive,
CC(O)CC(C)(C)O (centres undefined),inactive,
Cc1cc(F)ccc1-c1cc(N2CC[C@@H](O)[C@H]2CO)ncc1N(C)C(=O)C(C)(C)c1cc(C(F)(F)F)cc(C(F)(F)F)c1,inactive,
CCCCCCCCCCCO,inactive,
c1ccc2ccccc2c1,inactive,
CCO[Si](CCCNC(N)=O)(OCC)OCC,inactive,
Cc1ccc(C(C)C)cc1,inactive,

Structure (SMILES),outcome,AC50
c1ccc(C[n+]2cccc3ccccc32)cc1,inactive,
O=C1O[C@H]([C@@H](O)CO)C(O)=C1O,inactive,
CCCOC(=O)c1cc(O)c(O)c(O)c1,inactive,
CCCC(=O)OCCC(C)C,inactive,
Oc1ccccc1,inactive,
Cc1cn([C@H]2C[C@H](N=[N+]=[N-])[C@@H](CO)O2)c(=O)[nH]c1=O,inactive,
CC/C(=C(/CC)c1ccc(O)cc1)c1ccc(O)cc1,,80.3 µM (active)
O=c1ccc2ccccc2o1,inactive,
COc1ccc2cc(S(=O)(=O)N[C@H](CC(=O)N[C@H](Cc3ccc(CN4[C@H](C)CCC[C@@H]4C)cc3)C(=O)N(C)C(C)C)c3ccc4c(c3)OCO4)ccc2c1,inactive,
O=CCCCC=O,inactive,
CN(C)c1ccc(C(=C2C=CC(=[N+](C)C)C=C2)c2ccc(N(C)C)cc2)cc1,,37.1 µM (active)
O=c1[nH]sc2ccccc12,inactive,
COc1cc(C(=O)NC2CCN(C)CC2)ccc1Nc1ncc2c(n1)N(C1CCCC1)CC(F)(F)C(=O)N2C,,46.5 µM (active)
Cc1occc1C(=O)Nc1ccc(C(=O)N2CCC(F)(F)/C(=C\C(=O)N3CCC(N4CCCCC4)CC3)c3ccccc32)cc1,,39.9 µM (active)
CC(C)(C)c1csc(-c2cc3cc(OCc4ccccc4CC(=O)O)ccc3o2)n1,,50 µM (active)
CC1=CC(=O)/C(=C(/C)O)C(=O)O1,inactive,
CC[C@@H]1C[C@H](N(Cc2cc(C(F)(F)F)cc(C(F)(F)F)c2)C(C)=O)c2cc(C(F)(F)F)ccc2N1C(=O)OC(C)C,inactive,
CN(C[C@@H](CC[N+]12CCC(C3CCCCC3)(CC1)CC2)c1ccc(Cl)c(Cl)c1)C(=O)c1cc(C(F)(F)F)cc(C(F)(F)F)c1,,28.9 µM (active)
O=C(O)c1ccccc1-n1cc(C(=O)O)c(=O)c2cc(Nc3c(F)cc(F)cc3Cl)c(Cl)cc21,inactive,
